BAP1 block – inhibitors of BAP1 deubiquitinase, primary screen, biochemical, Ub-AMC fluorescence, kinetic; Ubiquitin carboxyl-terminal hydrolase BAP1 (Homo sapiens), Q92560; recombinant BAP1, Ub-AMC hydrolysis fluorescence kinetic; active compounds read low; calls only at 20 µM; hit rate 0.48% among 72,000; AID 436, 2006;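 active = activity remaining at or below 50% of control, provided the compound also passes the data quality filters; inactive = the rest, including low values that fail the filters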;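 also: 100% = DMSO wells rate and 0% = substrate alone blank rate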
Target sequence (Q92560 whole entry, looked up): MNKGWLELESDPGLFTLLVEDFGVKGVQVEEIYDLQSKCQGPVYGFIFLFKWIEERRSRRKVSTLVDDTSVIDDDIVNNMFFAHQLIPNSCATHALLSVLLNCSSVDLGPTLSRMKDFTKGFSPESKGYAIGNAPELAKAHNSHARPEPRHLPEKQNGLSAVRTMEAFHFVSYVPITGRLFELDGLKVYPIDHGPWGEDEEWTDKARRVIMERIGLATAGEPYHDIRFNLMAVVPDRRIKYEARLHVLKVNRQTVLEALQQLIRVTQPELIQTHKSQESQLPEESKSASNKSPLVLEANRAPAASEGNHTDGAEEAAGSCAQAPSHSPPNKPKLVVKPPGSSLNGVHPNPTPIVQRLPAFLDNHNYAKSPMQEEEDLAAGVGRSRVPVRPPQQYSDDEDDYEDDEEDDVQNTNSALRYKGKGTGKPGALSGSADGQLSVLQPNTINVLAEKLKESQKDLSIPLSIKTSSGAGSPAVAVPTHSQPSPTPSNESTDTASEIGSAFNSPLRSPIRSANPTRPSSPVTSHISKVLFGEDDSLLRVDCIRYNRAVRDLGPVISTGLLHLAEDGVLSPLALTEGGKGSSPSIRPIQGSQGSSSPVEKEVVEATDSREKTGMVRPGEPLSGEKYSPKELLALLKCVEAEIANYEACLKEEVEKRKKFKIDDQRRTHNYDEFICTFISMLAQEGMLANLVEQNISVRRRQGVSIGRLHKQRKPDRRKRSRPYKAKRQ
DUSP1 inh – MKP-1 phosphatase inhibitors, primary screen, biochemical, in vitro; Dual specificity protein phosphatase 1 (Homo sapiens), P28562; recombinant MKP-1, OMFP hydrolysis fluorescence; inhibition, %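 (compounds tested at a single concentration somewhere between 10 and 100 µM)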; hit rate 0.15% among 65,000; AID 374, 2006;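 active = inhibition above about 50%, limit read from the data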;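 also: 0% = DMSO max control wells and 100% = wells with enzyme stopped by NaOH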
HePTP inhibitor – inhibitors of human HePTP phosphatase, primary screen, biochemical, absorbance, leukemia target; AID 521, 2006; hit rate 0.64% among 110,000; Tyrosine-protein phosphatase non-receptor type 7 (Homo sapiens), P35236; inhibition, % at 20 µM; recombinant HePTP phosphatase activity, OD absorbance; in the data active = inhibition above about 50%;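 also: plate controls were vehicle for no effect and reference inhibitor for full effect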
Cdc25B inh – inhibitors of Cdc25B phosphatase catalytic domain, primary screen, biochemical, OMFP fluorescence; hit rate 0.1% among 65,000; inhibition, %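 (compounds tested at 10 µM final in the well)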; recombinant Cdc25B, OMFP fluorescence Ex485/Em525; AID 368, 2006; in the data active = inhibition above about 50%
PLAP act – PLAP enzyme activators, biochemical, luminescence, HTS. purified PLAP enzyme, luminescent substrate read-out; active compounds read high. AID 696, 2007. activation fold at 20 µM. hit rate 1.2% among 96,000. Alkaline phosphatase, placental type (Homo sapiens), P05187; in the data active = activation fold above about 2
Active calls of the source: *; i = inactive; nt = not tested or not shown; + = active, no number. Hits are enriched below; roughly 1.4% of the tested compounds scored in any of these assays.

SMILES | BAP1 block | DUSP1 inh | HePTP inhibitor | Cdc25B inh | PLAP act
CC1CCc2c(sc(NC(=O)c3cccc(C(=O)O)c3)c2C(N)=O)C1 (stereo unspecified) | nt | nt | 103* | nt | nt
Cc1cc(NC(=O)c2c(F)cccc2Cl)n(-c2nc3ccccc3[nH]2)n1 | nt | nt | nt | nt | 2.6*
NC(=O)c1cc(NC(=O)C(F)(F)F)c(Cl)cc1Cl | nt | nt | -10 | nt | nt
COc1ccc(-c2cn3c(C)c(C(=O)N4CCc5ccccc5C4)sc3n2)cc1 | + | 7 | -11 | -10 | nt
O=C(NNC(=O)C1CCCO1)c1ccc(Cl)cc1 (stereo unspecified) | nt | nt | -2 | nt | 2.2*
CCOC(=O)C1CCN(C(=O)Nc2ccc3nc(-c4ccco4)c(-c4ccco4)nc3c2)CC1 | nt | nt | nt | nt | 1.1
Cc1ccc(NCc2nnc(SCC(=O)NCc3ccco3)n2CC2CCCO2)cc1Cl (stereo unspecified) | i | 14 | -6 | 2 | 1.6
CCCCCC(=O)N/N=C/c1cccs1 | nt | nt | nt | nt | 1.1
Cc1ccsc1C(=O)NNC(=O)Nc1ccc(Cl)c(Cl)c1 | nt | nt | nt | nt | 1
Cc1cc(C)cc(N2C(=O)NC(=O)/C(=C\c3cn(C)c4ccccc34)C2=O)c1 | nt | nt | 3 | nt | nt
CCCSc1nc2sc3c(c2c(=O)[nH]1)CCc1ccccc1-3 | nt | nt | -7 | nt | nt
CC(Nc1ncnc2nc[nH]c12)c1ccccc1 (stereo unspecified) | i | 5 | -4 | 66* | 1.6
Cc1ccc(NCc2nnc(SCCN3CCCCC3)n2CC2CCCO2)cc1Cl (stereo unspecified) | i | 4 | 10 | -12 | 2*
COc1ccc(C)cc1NC(=O)C(=O)NCc1ccco1 | nt | nt | 11 | nt | nt
COc1ccccc1NC(=O)N(CCN(C)C)Cc1cc2cc(C)ccc2[nH]c1=O | i | -4 | 5 | -3 | 2*
c1ccc(-c2nnc(-c3ccccn3)nc2NC2CCCCC2)cc1 | nt | nt | nt | nt | 2.4*
Cc1ccc(/C=C(\C#N)c2nc(-c3cc4cc(Br)ccc4oc3=O)cs2)o1 | nt | nt | 3 | nt | nt
O=C(CN1CCCCCC1)N/N=C/c1cccs1 | nt | nt | nt | nt | 2.5*
O=C(NNC(=S)Nc1ccccc1)c1cccnc1 | nt | nt | -21 | nt | nt
CCCCOc1ccc(C(=O)N2c3ccccc3CC2C)cc1 (stereo unspecified) | nt | nt | 104* | nt | nt
O=S(=O)(c1ccc2nc(Cc3ccccc3)[nH]c2c1)N1CCOCC1 | i | 1 | -6 | 2 | 2.2*
O=C1C(=Cc2ccc(I)o2)C(=O)c2ccccc21 | nt | nt | 78* | nt | nt
Cc1ccnc(NC(=O)COc2cc(C)ccc2C(C)C)c1 | nt | nt | 4 | nt | nt
COc1ccc(NC(=O)NCCN2CCN(c3cccc(Cl)c3)CC2)cc1 | i | -10 | -9 | -8 | 1.2
CC(N=Cc1cc([N+](=O)[O-])cc(Br)c1O)C12CC3CC(CC(C3)C1)C2 (stereo unspecified) | nt | nt | 4 | nt | nt
SMILES | BAP1 block | DUSP1 inh | HePTP inhibitor | Cdc25B inh | PLAP act
Cc1ccc(NC(=S)NNC(=O)c2ccco2)cc1 | nt | nt | nt | nt | 1.8
C=CCNC(=O)C(=O)N/N=C/c1ccccc1 | nt | nt | 7 | nt | nt
CC(C)CC(/C(O)=C(\C#N)c1nc2ccccc2[nH]1)N1C(=O)c2ccccc2C1=O (stereo unspecified) | i | 15 | 2 | 0 | 2.1*
N#C/C(=C/c1ccc(O)c([N+](=O)[O-])c1)C(=O)Nc1cccc(Br)c1 | nt | nt | 102* | nt | nt
COc1ccccc1-n1c(SCC(=O)Nc2ccc3c(c2)OCO3)nc2c(c1=O)SCC2 | i | 21 | -6 | -9 | 1.4
COc1cc2c(C(=O)Nc3ccc4c(c3)OCO4)cn(CC(C)C)c(=O)c2cc1OC | nt | nt | 6 | nt | 2.4*
COc1cc(C(=O)N2CCN(C3CCCCCC3)CC2)cc(OC)c1OC | nt | nt | 2 | nt | nt
Cc1ccccc1NC(=S)NNC(=O)c1ccoc1C | nt | nt | nt | nt | 2.1*
Cc1ccc(OCC(=O)NNC(=O)C2CCN(c3nccc(C)n3)CC2)cc1 | nt | nt | nt | nt | 2.5*
COC(=O)c1ccc(/C=C2\SC(=S)N(C(Cc3ccccc3)C(=O)O)C2=O)cc1 (stereo unspecified) | nt | nt | 11 | nt | nt
CC(Sc1n[nH]c(N)n1)C(=O)C12CC3CC(CC(C3)C1)C2 (stereo unspecified) | nt | nt | nt | nt | 2*
CCCc1ccc(Oc2c(-c3ccc(OCC)cc3O)n[nH]c2C)cc1 | i | nt | nt | nt | nt
CCC(C(=O)Nc1cc(C)nn1-c1nc(C)cc(C)n1)c1ccccc1 (stereo unspecified) | i | 33 | 0 | 66* | 1.5
CCOc1cc(C(c2c(C)[nH][nH]c2=O)c2c(C)[nH][nH]c2=O)ccc1OS(=O)(=O)c1ccccc1 | nt | nt | nt | nt | 2.6*
CN(C)c1ccc(C2C(C(=O)/C=C/c3ccccc3)=C(O)C(=O)N2CCCCCC(=O)O)cc1 (stereo unspecified) | nt | nt | 9 | nt | nt
O=C(O)c1cc(Br)ccc1NC(=O)C(c1ccccc1)c1ccccc1 | nt | nt | -3 | nt | nt
Nc1ccc(Cl)c2c1C(=O)c1ccccc1C2=O | i | nt | nt | nt | nt
O=S(=O)(c1ccc2nc(COc3ccccc3)[nH]c2c1)N1CCOCC1 | i | 25 | 5 | 1 | 2*
Cc1nn(-c2ccc(Cl)c(Cl)c2)c(C)c1-c1cccc([N+](=O)[O-])c1 | nt | nt | 2 | nt | nt
Cc1cc(NCCCn2ccnc2)n2ncc(-c3ccccc3)c2n1 | i | -14 | 7 | 4 | 2.3*
COc1ccc(OC)c(S(=O)(=O)N2CCC(C(=O)Nc3cccc(C)c3)CC2)c1 | nt | nt | nt | nt | 2.2*
COc1ccccc1CC(=O)Nc1cccc(C)c1C | nt | nt | -17 | nt | nt
CC1=C/C(=N\N=C2\NC(=O)C(CC(=O)Nc3ccc(Cl)cc3)S2)CC(C)(C)C1 (stereo unspecified) | nt | nt | -5 | nt | nt
COc1ccc2c(Cl)c(C(=O)N3CCN(CCN4C(=O)c5cccc6cccc(c56)C4=O)CC3)sc2c1 | nt | nt | -8 | nt | nt
Cc1ccc(C(=O)NNC(=O)C2CCN(Cc3ccccc3)CC2)cc1 | nt | nt | nt | nt | 2.1*
SMILES | BAP1 block | DUSP1 inh | HePTP inhibitor | Cdc25B inh | PLAP act
CCNC(=S)NNC(=O)c1cc(C2CC2)nc2ccccc12 | nt | nt | nt | nt | 2.1*
O=C(NCc1ccccn1)C(=O)Nc1ccc(Oc2ccccc2)cc1 | nt | nt | -2 | nt | nt
COc1ccccc1CNC(=O)[C@@H]1CCCN1C(=O)C1CCN(S(=O)(=O)c2ccc(C)cc2)CC1 | i | -4 | 8 | -1 | 1.6
CCN1CCN(C(=O)Nc2ccc(Cc3ccc(NC(=O)N4CCN(CC)CC4)cc3)cc2)CC1 | i | 12 | -14 | -12 | 2*
COc1ccccc1N1C(=O)NC(=O)C(=Cc2cc(OC)c(O)c([N+](=O)[O-])c2)C1=O | nt | nt | -2 | nt | nt
Cc1ccc(OCC(=O)O/N=C(\N)Cc2ccc([N+](=O)[O-])cc2)c(Br)c1 | nt | nt | -1 | nt | nt
CCC(Sc1nc2ccccc2[nH]1)C(=O)Nc1cccc2ccccc12 (stereo unspecified) | nt | nt | 5 | nt | nt
COc1ccc(CNC(=O)C(NS(=O)(=O)c2ccc3c(c2)CCCN3C(C)=O)C(C)C)cc1 (stereo unspecified) | i | 7 | 3 | 8 | 1
Cc1cc(C(=O)CSc2nc3ccc(Cl)cc3[nH]2)c(C)n1C | i | 21 | -4 | 1 | 2.1*
CCN(CCNC(=O)C1CCN(Cc2nc(-c3ccc(Cl)cc3)oc2C)CC1)c1ccccc1 | i | 32 | 8 | -38 | 1.9
Cc1csc(-c2cc3ccc(O)c(CN4CC5(C)CC4CC(C)(C)C5)c3oc2=O)n1 (stereo unspecified) | nt | nt | 76* | nt | nt

Screening data: PubChem, several laboratories
